The list is not random: actives were taken first. Their share in the collection is about 31%.
CYP2C9 activ: human CYP2C9 activators, primary screen, biochemical, luminescence | activation factor at 5 µM | Cytochrome P450 2C9 (Homo sapiens), P11712 | 96,000 tested, 1.4% active | recombinant CYP2C9, luciferin-H conversion; hits give high values; factor 1 = untreated enzyme, 0 = blocked;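 active means activation factor of 2 or more for CYP2C9 at a 5 µM dose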;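 further: 0 = sulfaphenazole-blocked wells and 1 = vehicle-only wells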
CYP2C9 inh: blockers of cytochrome P450 2C9 activity – biochemical, luminescence, ADME assay, primary screen. P11712. CYP2C9 Supersomes, luciferin-H conversion. inhibition, % at 5 µM. 96,000 tested, 20% active. AID 777, 2007;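 active means blocking of liver enzyme CYP2C9 beyond about 50% at 5 µM, limit read from the data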
CYP2C19 act: human CYP2C19 activators, primary screen, biochemical, luminescence. Cytochrome P450 2C19 (Homo sapiens), P33261. recombinant CYP2C19, luciferin-H EGE luminescence; hits give high values; 0 = fully inhibited enzyme, 1 = untreated enzyme. activation factor at 5 µM. 96,000 tested, under 10 active. AID 1025, 2008;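 active means activation factor of at least 2 at 5 µM in the primary screen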;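 further: 0 = wells with 2.5 mM tranylcypromine and 1 = vehicle-only wells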
Target sequence (P33261 whole entry, looked up): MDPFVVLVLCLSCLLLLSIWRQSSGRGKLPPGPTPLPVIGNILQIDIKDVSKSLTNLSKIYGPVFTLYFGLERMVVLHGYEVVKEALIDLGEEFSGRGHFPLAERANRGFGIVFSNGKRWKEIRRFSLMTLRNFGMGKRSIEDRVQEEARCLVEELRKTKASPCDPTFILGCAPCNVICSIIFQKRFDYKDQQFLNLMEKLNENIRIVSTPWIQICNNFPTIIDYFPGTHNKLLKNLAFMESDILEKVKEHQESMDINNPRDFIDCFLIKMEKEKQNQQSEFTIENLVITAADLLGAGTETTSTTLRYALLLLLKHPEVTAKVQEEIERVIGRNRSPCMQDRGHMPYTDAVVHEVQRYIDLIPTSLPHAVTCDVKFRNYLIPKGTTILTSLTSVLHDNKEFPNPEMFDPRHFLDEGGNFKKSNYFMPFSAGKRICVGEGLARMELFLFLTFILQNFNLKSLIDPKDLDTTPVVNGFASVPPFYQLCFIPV
PLAP activator: PLAP enzyme activators, biochemical, luminescence, HTS | purified PLAP enzyme, luminescent substrate read-out; hits give high values | activation fold at 20 µM | 96,000 tested, 1.2% active; in the data active means activation fold above about 2
CYP2C19 inhib: blockers of cytochrome P450 2C19 activity – biochemical, luminescence, ADME assay, primary screen | P33261 | CYP2C19 Supersomes, luciferin-H EGE luminescence, 30 min | inhibition, % at 5 µM | 96,000 tested, 21% active | AID 778, 2007;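 active means CYP2C19 inhibition above a set limit at 5 µM in the primary screen, cut at about 50% in these data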;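 further: plate controls were negative control wells for no effect and 2.5 mM tranylcypromine positive control for full effect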
Active calls of the source: *.

SMILES	CYP2C9 activ	CYP2C9 inh	CYP2C19 act	PLAP activator	CYP2C19 inhib
C/C(N)=C(/C#N)C(=O)COC(=O)CSc1ccc2ccccc2c1	1	4.7	0.7	0.9	27.5
Cc1ccc(-c2nnc(SCc3ccc(C#N)cc3)n2Cc2ccco2)cc1	0.7	32.3	0.9	0.9	10.6
CCOc1ccccc1C1CC(=O)NC(SCC(=O)Nc2nccs2)=C1C#N (configuration not stated)	0.3	67.0*	0.4	1.7	60.1*
CC1CCCN(S(=O)(=O)c2cc(Cl)ccc2Cl)C1 (configuration not stated)	2.4*	-142.0	0	1.1	96.2*
Cc1ccc(NC(=O)CSCC(=O)O)c(C)c1	1.1	-6.3	1.1	1.1	-10.7
O=S(=O)(Nc1ccc(-c2cn3ccsc3n2)cc1)c1ccc2c(c1)OCCO2	0.1	91.3*	0.2	1.1	76.4*
CCN(CC)CCNC(=O)CS(=O)Cc1nc(-c2ccc(C)cc2)oc1C (configuration not stated)	0.9	6.1	0.9	1.4	6.2
COc1ccc(CN2C(=O)c3ccccc3C(/C=N\OCc3ccc(C)cc3)C2=O)cc1 (configuration not stated)	0.3	73.3*	0.5	1.4	47.2
CC(=O)Nc1c(C#N)c(C(C)(C)C)cn1C	1.2	-21.6	1.1	1.1	-10.5
CC(C)C12CN3CC(C(C)C)(CN(C1)C3c1ccccc1)C2O (configuration not stated)	1	-3.9	1.1	1.1	-11.4
Fc1ccc(Cn2nnnc2C(c2ccc(Cl)cc2)N2CCSCC2)cc1 (configuration not stated)	0.3	69.4*	0.1	1.4	94.2*
COC(=O)c1ccc(OCC(=O)Nc2nn(-c3ccccc3)nc2C(N)=O)cc1	1	-0.3	1.1	0.9	-7.3
Cc1ccc(CNC2=NCCCCC2)n1C	1	2.2	1	0.9	-0.4
COc1ccc(C2SCCN2S(=O)(=O)c2ccc(NC(C)=O)cc2)cc1 (configuration not stated)	0.6	43.0	0.5	1	54.6*
COc1cc(S(=O)(=O)NCc2ccc3c(c2)OCO3)ccc1Cl	0.7	30.2	0	0.7	99.5*
COc1ccc(S(=O)(=O)NN=C2CCCC2)cc1	1.1	-6.4	0.7	0.9	32.4
Cc1cc2n(n1)C(c1ccccc1)Nc1ccccc1-2 (configuration not stated)	0.8	23.9	0.6	0.9	39.0
N#CCCN1CCN(C(=S)c2ccc(-c3cc(Cl)ccc3Cl)o2)CC1	2.7*	-173.8	0.7	1	29.9
CCC1C(=O)N(c2nc(C)cc(C)n2)N=C1C (configuration not stated)	0.9	11.0	1	1.2	-4.9
COc1ccc(OC)c(C(c2nnnn2Cc2ccccc2)N2CCN(C)CC2)c1 (configuration not stated)	1	3.7	0.9	1.4	11.7
CN(Cc1ccccc1)C(=O)N[C@@H](Cc1ccccc1)C(=O)O	1.1	-12.0	1	1	-3.9
COc1ccc(NS(=O)(=O)c2ccc(Br)s2)cc1OC	0.1	86.7*	0	1.1	99.4*
Cc1ccc(N/C=C/C(=O)c2sc(-c3ccccc3)nc2C)cc1	0.8	20.9	0.9	1	8.5
COC(=O)C1CCN(C(=O)CCCOc2ccccc2)CC1	0.9	13.0	0.1	1.4	87.1*
O=C(CN1C(=O)CSC1=O)c1ccccc1	0.9	13.2	1	1	1.2
SMILES	CYP2C9 activ	CYP2C9 inh	CYP2C19 act	PLAP activator	CYP2C19 inhib
COc1ccc(CCNC(=O)C2CCN(S(=O)(=O)c3ccc(OC)c(OC)c3)CC2)cc1	1.3	-30.2	1	1.2	2.1
CC(C)CC(=O)NC1(C(F)(F)F)C(=O)Nc2c1c(=O)n(C)c(=O)n2C (configuration not stated)	1	-1.1	1.1	1	-8.0
CCC1Oc2ccc(C)cc2N(CC(=O)N(Cc2ccc3c(c2)OCO3)CC2CCCO2)C1=O (configuration not stated)	0.7	32.8	0.6	1.5	37.8
O=C(NCc1n[nH]c(=S)n1-c1cccc(Cl)c1)c1ccc(S(=O)(=O)N2CCCC2)cc1	0.4	61.0*	0.6	1.2	42.4
CC1CCCN(S(=O)(=O)c2ccc(NC(=O)CCN3C(=O)c4ccccc4C3=O)cc2)C1 (configuration not stated)	0.5	45.3	1	1	4.2
CCS(=O)(=O)N1Cc2ccccc2CC1C(=O)Nc1ccc(C)cc1 (configuration not stated)	0.4	61.1*	0.1	1.5	86.4*
O=[N+]([O-])c1ccc(NNC(=S)Nc2ccccc2)cc1	0.2	78.6*	0.4	1	58.9*
Cc1ccc(S(=O)(=O)N2C(=S)SCC2(C)C)cc1	1.1	-7.2	0.3	0.7	74.1*
CC1(C)NC(=O)N(CC(O)COC2CCCCC2)C1=O (configuration not stated)	0.6	42.5	0.2	1.1	82.4*
CCN(CC)c1nc(N)c2c(N)nc3c(c2c1C#N)CC(c1ccccc1)O3 (configuration not stated)	0.2	82.3*	0.4	1.1	56.2*
Cc1ccc(-c2nc3ncccc3o2)cc1NC(=O)c1sc2ccccc2c1Cl	0.6	43.1	0.8	0.8	15.3
COc1ccc(NC(=O)CSC2=C(C#N)C(c3ccco3)C3=C(CCCC3=O)N2)c(OC)c1 (configuration not stated)	0.1	85.1*	0.1	1.8	92.7*
Cc1ccc(S(=O)(=O)N2CCCCC2)cc1C(=O)Nc1ccc2cn[nH]c2c1	0.4	63.9*	0.7	1.7	30.6
CCCn1c(SCc2nc(-c3cccs3)no2)nnc1-c1ccncc1	0.7	29.8	0.4	1.2	56.4*
Cc1c(CN(C)C(=O)c2sc3cc(Cl)ccc3c2Cl)cnn1C	1.3	-34.1	0.1	1.3	92.6*
CCC(CC)c1nnc(NC(=O)c2nc3nc(C)cc(C)n3n2)s1	0.9	6.4	1	1.1	-3.1
COCCn1nnnc1C(C(C)C)N(Cc1cccnc1)Cc1cc2cc(OC)ccc2[nH]c1=O (configuration not stated)	1.3	-29.4	1.2	1.4	-15.1
COc1ccccc1NC(=O)COC(=O)c1cnccn1	0.7	32.3	0.9	0.9	12.0
CC(=O)c1cccc(Nc2nc(=O)c3cccnc3s2)c1	0.2	78.2*	0.3	0.8	74.1*
Cc1oc(-c2ccc(Cl)cc2)nc1CN1CCC(C(=O)N2CCN(Cc3ccccc3)CC2)CC1	0.8	20.5	0.9	1.7	7.2
COc1ccc2c(c1)OC13CCCCC1C2C(C(=O)c1ccccc1)C(=O)N3 (configuration not stated)	0.8	15.0	0.8	0.7	15.7
O=C(Cc1ccc2c(c1)OCCO2)c1c(O)cc(O)cc1O	0	95.9*	0.1	1.8	93.7*
CCn1cc(C(=O)NCc2ccco2)c(=O)c2cc(S(=O)(=O)N3CCCCCC3)ccc21	0.1	86.3*	0.5	1.5	49.4
Cc1ccc[n+](CC(=O)Nc2ccc([N+](=O)[O-])cc2Cl)c1	1.1	-8.6	0.7	0.9	27.9
CC(=O)Nc1ccc(S(=O)(=O)N2CCc3ccccc3C2)cc1	1.6	-58.1	0.3	0.9	65.0*
CCCCc1cc(O)c(CCCC)c(O)c1	0	97.0*	0.1	1	89.7*

Compound activity from PubChem.
